The source made the active and inactive calls. Calls follow the shape of the dose curve; as a rule, active = well fitted inhibition curve with a large enough effect; inconclusive = small, poorly fitted or top-dose-only effect; inactive = flat fitted curve, though single readings scatter.
What follows are molecules tested against Flap endonuclease 1 (Homo sapiens) (UniProt P39748) (assay: qHTS Validation Assay for the Inhibitors of Human Flap endonuclease 1 (FEN1) (AID 488816)). Conditions: FEN1 nuclease activity, fluorogenic DNA substrate; series mostly up to 57.1 µM; activity, negative = inhibition: at the top concentration.
Description: The major human flap endonuclease FEN1 is an efficient structure-specific enzyme that recognizes and cleaves a 5'-unannealed DNA flap. It belongs to the RAD2 family nucleases, which are involved in DNA metabolism and are highly conserved in prokaryotes and eukaryotes. FEN1 is a key enzyme in DNA replication, repair and maintenance of genomic stability. 5'-flap removal by FEN1 is critical for Okazaki fragment processing during lagging strand DNA synthesis, long-patch base excision repair (LP BER), and regulating or facilitating recombination events. […] Deletion of the yeast FEN1 gene, i.e. rad27, results in an increased frequency of short DNA (3-32 bp) repeats, micro- and mini-satellite formation, trinucleotide repeat expansion, spontaneous recombination events, and a severe growth defect in association with cell cycle arrest in late S/G2 phase. […] Cells from fen1-/- blastocysts show increased apoptotic cell death after ionizing radiation treatment, and chicken cells lacking the fen1 gene are hypersensitive to DNA alkylating agents, e.g. methylmethane sulfonate (MMS) and N-methyl-N'-nitro-N-nitrosoguanidine (MNNG), as well as hydrogen peroxide.
FEN1 is found to be increased in many human cancers, including lung, brain cancer, gastric cancer, prostate cancer, pancreatic cancer and breast cancer. […] In particular, elevation of FEN1 in hormone refractory human prostate cancer cells correlates with resistant to various anticancer agents including ionizing radiation, doxorubicin, paclitaxel and vinblastine.
Three uL of reagents (buffer in column 3 and 4 as negative control and 10 nM FEN1 in columns 1, 2, and 5-48) were dispensed into 1,536-well black solid-bottomed plate. Compounds (23 nL) were transferred via Kalypsys pin tool equipped with 1536-pin array (10 nL slotted pins, V&P Scientific, San Diego, CA). The plates were then incubated for 15 min at room temperature, and 1 uL substrate (50 nM final concentration) were added to start the reaction read twice at 0 min read and 15 min on ViewLux reader. Throughout the screen, reagent bottle and all liquid lines were chilled and made light-tight to minimize reagent degradation. All screening operations were performed on a fully integrated robotic system (Kalypsys, San Diego, CA) containing one RX-130 and two RX-90 anthropomorphic robotic arms (Staubli, Duncan, SC). Library plates were screened starting from the lowest and proceeding to the highest concentration, and a "double-dipping" step of the highest concentration was required to access higher concentrations of compounds. Vehicle-only plates, with DMSO being pin-transferred to the entire column 5-48 compound area, were inserted uniformly at the beginning and the end of each library in order to monitor for and record any shifts in the background, which can be affected by reagent dispensers or loss in enzyme activity overtime. Screening data was corrected, normalized, and concentration-effect relationships were derived by using publicly-available curve fitting algorithms developed in-house (http://ncgc.nih.gov/pub/openhts). A four parameter Hill equation was fitted to the concentration-response data by minimizing the residual error between the modeled and observed responses.
% is scaled to controls: 0 for no effect and ±100 for the full control effect; potency is read from the fitted curve at half-maximal effect.

Chain of Flap endonuclease 1 (Homo sapiens) (P39748 whole entry, looked up, the tested form may be a part): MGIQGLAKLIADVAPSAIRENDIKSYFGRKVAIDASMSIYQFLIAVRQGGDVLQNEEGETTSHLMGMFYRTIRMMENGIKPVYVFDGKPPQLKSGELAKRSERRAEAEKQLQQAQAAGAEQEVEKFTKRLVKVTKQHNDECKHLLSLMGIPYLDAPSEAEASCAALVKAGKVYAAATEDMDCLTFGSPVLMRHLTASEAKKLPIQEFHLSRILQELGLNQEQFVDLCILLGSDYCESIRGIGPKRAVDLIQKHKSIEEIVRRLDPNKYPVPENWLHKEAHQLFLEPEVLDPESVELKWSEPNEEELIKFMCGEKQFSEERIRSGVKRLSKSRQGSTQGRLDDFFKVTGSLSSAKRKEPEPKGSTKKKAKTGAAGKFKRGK

Row | SMILES | activity, negative = inhibition | Potency
1 | C[C@H](Cc1ccccc1)Nc1ncnc2c1ncn2[C@@H]1O[C@H](CO)[C@@H](O)[C@H]1O | -6.72% (inactive) | –
2 | C1CCC(N=C(NC23CC4CC(CC(C4)C2)C3)N2CCOCC2)CC1 | -9.71% (inactive) | –
3 | Oc1cc2c(c(Cl)c1O)CCNCC2c1ccccc1 (configuration not stated) | -15.8% (inactive) | –
4 | O=Nc1c(-c2c(O)[nH]c3ccccc23)[nH]c2ccccc12 | -24.6% (inactive) | –
5 | S=C(Nc1ccccc1)Nc1nccs1 | -14.2% (inactive) | –
6 | CCc1ccc(/C=C2/SC(=S)NC2=O)cc1 | -8.56% (inactive) | –
7 | Nc1c(S(=O)(=O)O)cc(Nc2ccc(Nc3nc(Cl)nc(Nc4ccc(S(=O)(=O)O)cc4)n3)c(S(=O)(=O)O)c2)c2c1C(=O)c1ccccc1C2=O | – | 0.947 µM (active)
8 | O=C1c2ccccc2C(=O)c2c(NCCc3ccc(O)cc3)ccc(NCCc3ccc(O)cc3)c21 | -17.4% (inactive) | –
9 | N.N.O=C(O)C1(C(=O)O)CCC1.[Pt+2] | – | 29.9 µM (active)
10 | N#C/C(=C\c1ccc(O)c(O)c1)C(=O)Nc1ccccc1 | – | 18.9 µM (active)
11 | Cc1cccc(/C=C/c2ccccc2)n1 | -2.12% (inactive) | –
12 | CN1C2CCCC1CC(NC(=O)c1nn(C)c3ccccc13)C2 (configuration not stated) | -2.26% (inactive) | –

From PubChem BioAssay (NCATS)
